# Data reported in PubChem BioAssay (NCATS).
# Values joined by “and” are separate entries in the source; they are usually repeats but may differ in a detail not shown here. Equal entries are not always repeated. Records with an inconclusive call do not appear. Active and inactive are the calls of the source. Unless noted, the call rests on the fitted dose curve; in most records, active means well fitted curve in the direction sought with a large enough effect; inconclusive means small, poorly fitted or top-dose-only effect, or another doubt; inactive means no such curve, though single readings can be large; an effect the other way counts as inactive or inconclusive.
# Columns and labels:
# [1] = biological target: Cytochrome P450 2C9 (Homo sapiens) (UniProt P11712); assay: Cytochrome P450 family 2 subfamily C member 9 (CYP2C9) small molecule antagonists: luciferase biochemical (cell-free) qHTS assay (AID 1645842; active means well fitted curve in the direction sought with a large enough effect in the repeat runs; an effect the other way counts as inactive or inconclusive; further: nearly all actives have a fitted effect of over 55% in size; on activity change, negative = inhibition: on the % scale 0 is the no-effect control and ±100 the full control effect); conditions: P450-Glo CYP2C9 enzyme assay, luciferin luminescence; series mostly up to 57.4 µM
# Procedure, shortened: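 P450-Glo CYP2C9 system: proluciferin substrate with enzyme in mix containing 0.4% BSA, 10 min at room temperature, then NADPH regeneration solution added and incubated 1 h at 37C. Detection reagent stopped reaction; luminescence read after 20 min as RLU.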
# [2] = Primary qHTS for inhibitors of nuclear receptor binding SET domain protein 2 (NSD2) in an isogenic RCH-ACV NSD2 p.E1099K mutant (9B) (AID 1645876); conditions: RCH-ACV NSD2 E1099K (9B) viability, CellTiter-Glo, 72 h; series mostly up to 44.9 µM; further: nearly all actives have a fitted effect of over 70% in size
# [3] = Primary qHTS for inhibitors of nuclear receptor binding SET domain protein 2 (NSD2) in an RCH-ACV wild type WT cells (2C) (AID 1645877); conditions: RCH-ACV (leukaemia line) NSD2 WT (2C) viability, CellTiter-Glo, 72 h; series mostly up to 44.9 µM; further: nearly all actives have a fitted effect of over 70% in size
# [4] = biological target: Catechol O-methyltransferase (Homo sapiens) (UniProt P21964); assay: Confirmatory Screen for Target Class Profiling of Small Molecule Inhibitors of Methyltransferases (AID 1745852; calls by dose curve; on activity change, negative = inhibition: on the % scale 0 is the no-effect control and ±100 the full control effect); conditions: MTase-Glo luminescence, SAH detection, recombinant enzyme; measured here: COMT max response; stronger effect = lower value
# [5] = biological target: Guanidinoacetate N-methyltransferase (Homo sapiens) (UniProt Q14353); assay: as above; conditions: MTase-Glo luminescence, SAH detection, recombinant enzyme; activity change, negative = inhibition: at 57.3 µM (top of the series) unless noted; series mostly up to 57.3 µM
# [6] = biological target: Nicotinamide N-methyltransferase (Homo sapiens) (UniProt P40261); assay: as above; conditions: MTase-Glo luminescence, SAH detection, recombinant enzyme; measured here: NNMT max response; stronger effect = lower value
# [7] = biological target: Phenylethanolamine N-methyltransferase (Homo sapiens) (UniProt P11086); assay: as above; conditions: MTase-Glo luminescence, SAH detection, recombinant enzyme; measured here: PNMT max response; stronger effect = lower value
# Potency means the concentration at half of the fitted maximal effect.
# Nicotinamide N-methyltransferase (Homo sapiens), sequence (P40261 whole entry, looked up): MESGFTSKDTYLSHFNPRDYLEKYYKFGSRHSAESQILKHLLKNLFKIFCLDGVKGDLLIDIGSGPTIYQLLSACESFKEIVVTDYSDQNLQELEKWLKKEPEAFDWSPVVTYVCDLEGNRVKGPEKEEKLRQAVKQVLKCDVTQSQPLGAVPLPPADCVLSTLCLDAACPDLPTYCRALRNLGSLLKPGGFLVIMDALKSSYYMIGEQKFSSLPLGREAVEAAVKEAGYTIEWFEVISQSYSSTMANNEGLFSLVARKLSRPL
# Phenylethanolamine N-methyltransferase (Homo sapiens), sequence (P11086 whole entry, looked up): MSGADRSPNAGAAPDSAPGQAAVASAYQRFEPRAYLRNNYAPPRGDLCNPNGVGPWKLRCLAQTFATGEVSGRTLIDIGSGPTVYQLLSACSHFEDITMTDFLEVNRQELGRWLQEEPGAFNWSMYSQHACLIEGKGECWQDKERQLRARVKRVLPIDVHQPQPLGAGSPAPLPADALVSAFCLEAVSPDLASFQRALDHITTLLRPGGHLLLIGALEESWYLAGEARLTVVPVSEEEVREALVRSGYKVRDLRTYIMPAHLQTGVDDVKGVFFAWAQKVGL
# Cytochrome P450 2C9 (Homo sapiens), sequence (P11712 whole entry, looked up): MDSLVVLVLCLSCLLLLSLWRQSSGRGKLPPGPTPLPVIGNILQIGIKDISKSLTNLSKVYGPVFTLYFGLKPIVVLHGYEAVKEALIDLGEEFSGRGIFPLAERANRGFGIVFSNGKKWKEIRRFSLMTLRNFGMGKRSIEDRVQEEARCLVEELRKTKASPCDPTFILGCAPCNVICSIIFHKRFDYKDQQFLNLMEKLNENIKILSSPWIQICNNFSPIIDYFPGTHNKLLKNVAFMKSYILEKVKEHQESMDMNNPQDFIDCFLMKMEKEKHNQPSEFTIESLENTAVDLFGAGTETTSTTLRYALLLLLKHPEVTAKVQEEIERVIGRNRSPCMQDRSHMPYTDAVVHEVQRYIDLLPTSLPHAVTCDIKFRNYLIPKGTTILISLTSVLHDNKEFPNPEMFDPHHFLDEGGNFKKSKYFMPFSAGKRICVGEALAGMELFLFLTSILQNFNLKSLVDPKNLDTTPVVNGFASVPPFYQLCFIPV
# Catechol O-methyltransferase (Homo sapiens), sequence (P21964 whole entry, looked up): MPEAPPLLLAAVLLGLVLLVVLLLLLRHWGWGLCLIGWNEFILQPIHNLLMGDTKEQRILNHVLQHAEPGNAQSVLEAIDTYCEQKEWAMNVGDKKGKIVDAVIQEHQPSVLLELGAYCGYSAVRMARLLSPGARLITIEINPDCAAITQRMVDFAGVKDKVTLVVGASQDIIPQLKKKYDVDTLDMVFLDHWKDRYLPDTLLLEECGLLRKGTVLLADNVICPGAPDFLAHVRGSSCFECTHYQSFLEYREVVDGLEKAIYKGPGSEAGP
smiles,measurement,setting,value
COc1cc(NC(=O)c2cccc(-n3cc(NC(=O)Nc4cccc(C)c4)cn3)c2)cc(OC)c1OC,Potency,[1],2.68 µM (active)
same,Potency,[2],8.17 µM (active)
same,Potency,[3],9.16 µM (active)
CN(C)CC#CCCC(=O)C(O)(c1ccccc1)C1CCC1 (stereo not drawn),Potency,[1],10.7 µM (active)
same,Potency,[2],inactive
same,Potency,[3],inactive
CNC(C)C(=O)NC(C(=O)N1CCCC1C(=O)Nc1snnc1-c1ccccc1)C1CCCCC1 (stereo not drawn),Potency,[1],inactive
same,Potency,[2],inactive
same,Potency,[3],inactive
COc1cc(N2CCC(O)CC2)ccc1Nc1nc(Nc2ccccc2S(=O)(=O)C(C)C)c2[nH]cnc2n1,Potency,[1],15.1 µM (active)
same,Potency,[2],5.78 µM (active)
same,Potency,[3],4.09 µM (active)
CN(C)C(=O)C(=O)c1cn(C)c2cc(Cl)c(C(=O)N3CCC(Cc4ccc(F)cc4)CC3)cc12,Potency,[1],inactive
same,Potency,[2],23 µM (active)
same,Potency,[3],23 µM (active)
CNc1nc(NCc2ccc(NS(C)(=O)=O)cc2Cl)cc(-c2ccccn2)n1,Potency,[1],2.68 µM (active)
same,Potency,[2],11.5 µM (active)
same,Potency,[3],7.28 µM (active)
C[C@H](Nc1cc2c(-c3ccc4c(c3)OCO4)noc2cn1)c1ccccc1,Potency,[1],1.69 µM (active)
same,Potency,[2],inactive
same,Potency,[3],inactive
same,activity,[4],-8.55%
same,"activity change, negative = inhibition",[5],-10.4%
same,activity,[6],-7.23%
same,activity,[7],-13.9%
O=C1NC(=O)C(c2cnc3ccccn23)=C1c1cn2c3c(cc(F)cc13)CN(C(=O)N1CCCCC1)CC2,Potency,[1],12 µM (active)
same,Potency,[2],5.2 nM (active) and 9.3 nM (active)
same,Potency,[3],5.2 nM (active) and 10.5 nM (active)
same,activity,[4],-28.3%
same,"activity change, negative = inhibition",[5],-13.3%
same,activity,[6],-51.2%
same,activity,[7],-20.8%
CCOC(=O)c1cnc2ccc(-c3cncc(NS(=O)(=O)c4ccccc4)c3)cn12,Potency,[1],0.134 µM (active)
same,Potency,[2],0.29 µM (active)
same,Potency,[3],0.258 µM (active)
same,activity,[4],-38.9%
same,Potency,[5],42.9 µM (active)
same,activity,[6],-25.7%
same,activity,[7],-35.9%
CCC(=C(c1ccc(OCCN2CCCC2)cc1)c1ccc(OCCN2CCCC2)cc1)c1ccccc1,"activity change, negative = inhibition",[1],1.82% [at 11.5 µM] (inactive)
same,Potency,[2],3.65 µM (active)
same,Potency,[3],3.65 µM (active)
same,activity,[4],-7.7%
same,"activity change, negative = inhibition",[5],-5.33% [at 12.7 µM]
same,activity,[6],-3.61%
same,activity,[7],-4.76%
Cc1cccc(N2CCN(C(=O)c3cc(S(=O)(=O)N(C)C)ccc3N3CCCC3)CC2)c1C,Potency,[1],13.5 µM (active)
same,Potency,[2],inactive
same,Potency,[3],inactive
CNc1ccc([N+](=O)[O-])c(Nc2ccc3[nH]ncc3c2)n1,Potency,[1],0.756 µM (active)
same,Potency,[2],7.28 µM (active)
same,Potency,[3],7.28 µM (active)
CCOc1cc(C(C)(C)C)ccc1C1=N[C@@](C)(c2ccc(Cl)cc2)[C@@](C)(c2ccc(Cl)cc2)N1C(=O)N1CCN(CC(=O)N2CCOCC2)CC1,Potency,[1],21.3 µM (active)
same,Potency,[2],1.03 µM (active)
same,Potency,[3],1.03 µM (active)
Cc1cc(-c2cnc(N)c3c(-c4ccc5scnc5c4)csc23)n(C)n1,Potency,[1],10.7 µM (active)
same,Potency,[2],4.59 µM (active)
same,Potency,[3],5.78 µM (active)
Cc1ccc(O)cc1Nc1ccnc(Nc2cccc(C(N)=O)c2)n1,Potency,[1],1.9 µM (active)
same,Potency,[2],4.59 µM (active)
same,Potency,[3],4.09 µM (active)
Cn1c(=O)c(F)c(Nc2ccc(I)cc2F)c2c(=O)n(CC(O)CO)cnc21 (stereo not drawn),Potency,[1],9.52 µM (active)
same,Potency,[2],23 µM (active)
same,Potency,[3],23.1 µM (active)
COc1cc2c(cc1NS(=O)(=O)c1ccc(Br)cc1C)n(C)c(=O)n2C,Potency,[1],1.69 µM (active)
same,Potency,[2],7.28 µM (active)
same,Potency,[3],7.28 µM (active)
O=C(NCc1nc2ccccc2c(=O)n1-c1ccc(F)cc1)Nc1ccc(Cl)c(C(F)(F)F)c1,Potency,[1],10.7 µM (active)
same,Potency,[2],25.8 µM (active)
same,Potency,[3],23 µM (active)
Cc1ccccc1C(C(=O)NC1CCCCC1)N(C(=O)Cn1cnc2ccccc21)c1cccc(F)c1 (stereo not drawn),Potency,[1],16.9 µM (active)
same,Potency,[2],12.9 µM (active)
same,Potency,[3],23 µM (active)
CCS(=O)c1nc(-c2cccc(OCc3ccccc3)c2)cc(C(F)(F)F)n1 (stereo not drawn),Potency,[1],10.7 µM (active)
same,Potency,[2],5.15 µM (active)
same,Potency,[3],3.25 µM (active)
Cc1cc(OCCCS(C)(=O)=O)cc(C)c1-c1cccc(COc2ccc3c(c2)OCC3CC(=O)O)c1 (stereo not drawn),Potency,[1],inactive
same,Potency,[2],inactive
same,Potency,[3],inactive
CCOC(=O)c1ccc(OCCC2CCN(c3ccc(C)nn3)CC2)cc1,Potency,[1],19 µM (active)
same,Potency,[2],inactive
same,Potency,[3],inactive
O=C(N[C@H]1CCC[C@H](CO)C1)C1CCN(c2nc3cc(Cl)c(-c4ccc(Cl)cc4)cc3o2)CC1,Potency,[1],inactive
same,Potency,[2],20.5 µM (active)
same,Potency,[3],16.3 µM (active)
CCN(Cc1ccccc1)C(=O)Cn1c(=O)n(C)c2cnc(-c3ccccc3)nc21,Potency,[1],19 µM (active)
same,Potency,[2],inactive
same,Potency,[3],inactive
